# According to PubChem BioAssay (NCI):
# The panel holds about 83,000 compounds, 20% with a hit somewhere; the sample as a whole holds those more often.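 Assay: single dose, 48 h. Readout: percent growth (0 = no net growth; negative = cell death). Active: <10.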 Unmarked numbers belong to inactive results. Activity calls are given as the source filed them.
# How the values were obtained:
# Assay in all cases: NCI-60 one-dose screen, 48 h (100 = growth as untreated, 0 = no growth, -100 = all killed)
# Conditions in all cases: 10 µM unless noted
# SK-MEL-2 melanoma = system: SK-MEL-2 melanoma
# EKVX NSCLC = system: EKVX NSCLC
# SN12C renal = system: SN12C renal
# UO-31 renal = system: UO-31 renal
# TK-10 renal = system: TK-10 renal
# ACHN renal = system: ACHN renal
# CAKI-1 renal = system: CAKI-1 renal
# A498 renal = system: A498 renal
# CCRF-CEM leukemia = system: CCRF-CEM leukemia
# MOLT-4 leukemia = system: MOLT-4 leukemia
Structure (SMILES),growth (SK-MEL-2 melanoma),growth (EKVX NSCLC) [%],growth (SN12C renal),growth (UO-31 renal),growth (TK-10 renal),growth (ACHN renal) [%],growth (CAKI-1 renal),growth (A498 renal),growth (CCRF-CEM leukemia),growth (MOLT-4 leukemia)
COC(=O)OC1C(O[C@H]2C[C@H]3[C@@H]4CC=C5C[C@@H](O)CC[C@]5(C)[C@H]4CC[C@]3(C)[C@H]2[C@H](C)C(=O)CCC(C)C)OCC(O)C1OC1OCC(O)C(O)C1OC(=O)c1ccc(OC)cc1 (stereo not given in full),-46.1% (active),14.3,43.4%,-40.4% (active),0.902% (active),31.6,-16.6% (active),-74% (active),-25.9% (active),-36.5% (active)
CC(C)(C)OC[C@@H]1N=C(c2ccc(Br)cc2)Nc2nc3ccccn3c2C1=O,49.2%,81.6,84.1%,52.1%,95.1%,75.3,64.2%,66.9%,67.8%,53.7%
CCCCCCCCCCCCCCCCCC1=NCCN1CCO,88.9%,78.2,86%,48.7%,87.9%,60.7,55.7%,106%,53.9%,30.3%
O=C1/C(=C/c2ccccc2)SC(=Nc2ccccc2)N1Nc1ccccc1,-25.2% (active),18.9,-58.3% (active),14.8%,31.4%,10,17.1%,-33.1% (active),6.81% (active),-1.49% (active)
COc1cc(CN(c2ccc(C)cc2)C2OC(=O)c3ccccc32)cc(OC)c1OC (stereo not given),55%,71.8,50.1%,59.7%,93.3%,56.3,49.3%,51.7%,11.5%,17.9%
C=C1C(=O)O[C@H]2[C@H]1CC/C(COC(=O)NCc1ccc(Cn3c(=O)sn(CCCl)c3=O)cc1)=C\CC[C@@]1(C)O[C@@H]21,68.8%,83.6,82.6%,79.3%,11.4%,70.3,48.3%,98.4%,-3.67% (active),-18.8% (active)
COc1cc(/C=N/NC(=O)Cn2c(-c3ccc(C)o3)nc3ccccc32)ccc1OCc1ccccc1,94.5%,75.2,95.4%,61.8%,93.4%,85.4,82.6%,78.5%,80.6%,50.2%
CNC1=C([N+](=O)[O-])C(c2ccccc2O)C(C#N)=C(c2cccs2)O1 (stereo not given),74.2%,97.2,98.2%,70.5%,100%,94.8,78%,110%,85.4%,88.6%
CN1C2CCC1/C(=C\c1ccc(Cl)cc1)C(=O)/C2=C/c1ccc(Cl)cc1,56.7%,84.4,63.2%,58.4%,79%,75.7,68%,78.5%,24.4%,16.4%
Brc1ccsc1Br,101%,114,113%,91.3%,109%,112,99.6%,141%,102%,108%
CC(C)N(C(=S)SSC(=S)N(C(C)C)C(C)C)C(C)C,109%,110,101%,80.3%,100%,98.2,85.8%,97.8%,87.5%,105%
